# According to paper PMC7862700, “An all-to-all approach to the identification of sequence-specific readers for epigenetic DNA modifications on cytosine”:
# Legend:
# Test in all cases: DAPPL (digital affinity profiling via proximity ligation, sequencing); 10 mM Tris-HCl pH 7.5, 50 mM NaCl, 1 mM DTT, 4% glycerol, room temperature, 30 min; GST-TFs on glutathione beads, 16-mer random dsDNA library, 0.1% formaldehyde crosslink after washing; high values mean tight binding
# [1] = target: T1, FLI1 (Homo sapiens, UniProt Q01543 1-452); details: protein: recombinant; tags: N-terminal GST; dsDNA, one strand shown
# T1 sequence: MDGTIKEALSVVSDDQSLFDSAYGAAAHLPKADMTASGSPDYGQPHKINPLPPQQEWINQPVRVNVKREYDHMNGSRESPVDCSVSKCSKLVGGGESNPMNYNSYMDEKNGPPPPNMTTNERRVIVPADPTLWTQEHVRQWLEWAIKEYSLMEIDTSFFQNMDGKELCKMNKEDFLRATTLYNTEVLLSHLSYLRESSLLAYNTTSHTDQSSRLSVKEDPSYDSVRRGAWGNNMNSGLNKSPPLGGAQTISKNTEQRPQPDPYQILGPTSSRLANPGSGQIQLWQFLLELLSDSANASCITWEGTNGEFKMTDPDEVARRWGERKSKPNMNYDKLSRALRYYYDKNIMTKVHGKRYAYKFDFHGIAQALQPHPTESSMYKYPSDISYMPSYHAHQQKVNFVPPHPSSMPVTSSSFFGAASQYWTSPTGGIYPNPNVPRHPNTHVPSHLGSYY
# Procedure, shortened: (§1)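 Pools of DNA-barcoded human transcription factors, expressed in yeast as GST fusions on glutathione beads and combined with a tag-only sample, were incubated with 200 nmole of a 16-mer random double-stranded DNA library. Incubation took 30 min at room temperature in Tris/NaCl/DTT/glycerol buffer and was followed by washing, 0.1% formaldehyde crosslinking, proximity ligation (BsaI/T4 ligase, 1 h, 37 °C), PCR amplification and sequencing on an Illumina NextSeq500. Binding signal is the ratio of a hexamer's read frequency for a factor to its frequency for the tag-only sample.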
# [2] = target: T2, ELK1 (Homo sapiens, UniProt P19419 1-428); details: protein: recombinant; tags: N-terminal GST; dsDNA, one strand shown
# T2 sequence: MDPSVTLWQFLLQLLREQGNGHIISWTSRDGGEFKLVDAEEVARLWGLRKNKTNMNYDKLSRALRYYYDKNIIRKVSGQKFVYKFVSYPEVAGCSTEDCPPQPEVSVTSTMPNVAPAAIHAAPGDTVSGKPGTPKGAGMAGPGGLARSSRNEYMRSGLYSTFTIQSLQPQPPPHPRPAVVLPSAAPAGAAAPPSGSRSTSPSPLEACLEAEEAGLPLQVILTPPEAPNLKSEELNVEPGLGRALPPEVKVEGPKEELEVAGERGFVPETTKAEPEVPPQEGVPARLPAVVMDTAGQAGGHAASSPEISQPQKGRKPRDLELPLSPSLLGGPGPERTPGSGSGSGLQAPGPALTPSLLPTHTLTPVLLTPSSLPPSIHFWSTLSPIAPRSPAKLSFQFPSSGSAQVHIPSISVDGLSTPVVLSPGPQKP
# Procedure, shortened: as §1
# [3] = target: T3, GABPA (Homo sapiens, UniProt Q06546 1-454); details: protein: recombinant; tags: N-terminal GST; dsDNA, one strand shown
# T3 sequence: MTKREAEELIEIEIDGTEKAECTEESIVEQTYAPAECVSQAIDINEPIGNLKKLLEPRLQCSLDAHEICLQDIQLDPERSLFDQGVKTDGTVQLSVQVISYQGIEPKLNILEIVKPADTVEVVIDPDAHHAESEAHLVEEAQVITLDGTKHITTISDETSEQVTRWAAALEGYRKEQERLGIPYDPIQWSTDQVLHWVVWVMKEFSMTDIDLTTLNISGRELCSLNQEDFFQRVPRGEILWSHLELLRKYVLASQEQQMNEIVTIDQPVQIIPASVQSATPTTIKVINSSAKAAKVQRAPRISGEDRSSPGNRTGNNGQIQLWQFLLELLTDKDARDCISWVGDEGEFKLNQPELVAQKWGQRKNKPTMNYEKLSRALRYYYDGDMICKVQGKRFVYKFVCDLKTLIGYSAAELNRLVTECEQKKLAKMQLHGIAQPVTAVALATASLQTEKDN
# Procedure, shortened: as §1
# [4] = target: T4, ERG (Homo sapiens, UniProt P11308 1-479); details: protein: recombinant; tags: N-terminal GST; dsDNA, one strand shown
# T4 sequence: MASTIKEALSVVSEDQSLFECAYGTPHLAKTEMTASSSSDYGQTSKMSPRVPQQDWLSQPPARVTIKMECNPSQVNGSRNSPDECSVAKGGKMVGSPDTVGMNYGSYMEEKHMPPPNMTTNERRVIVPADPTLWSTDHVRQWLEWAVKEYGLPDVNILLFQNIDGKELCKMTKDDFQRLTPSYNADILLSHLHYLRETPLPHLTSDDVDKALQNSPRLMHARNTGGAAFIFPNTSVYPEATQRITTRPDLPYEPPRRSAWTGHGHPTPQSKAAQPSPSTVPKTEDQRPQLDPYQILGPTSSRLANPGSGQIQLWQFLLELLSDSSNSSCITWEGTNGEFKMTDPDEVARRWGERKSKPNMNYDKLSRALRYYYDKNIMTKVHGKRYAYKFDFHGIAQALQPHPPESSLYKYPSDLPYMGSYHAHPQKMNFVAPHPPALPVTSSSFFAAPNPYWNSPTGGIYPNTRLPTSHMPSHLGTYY
# Procedure, shortened: as §1
# [5] = target: ELF1 (Homo sapiens, UniProt P32519 1-619); details: protein: recombinant; tags: N-terminal GST; dsDNA, one strand shown
# Sequence of ELF1 (P32519 whole entry): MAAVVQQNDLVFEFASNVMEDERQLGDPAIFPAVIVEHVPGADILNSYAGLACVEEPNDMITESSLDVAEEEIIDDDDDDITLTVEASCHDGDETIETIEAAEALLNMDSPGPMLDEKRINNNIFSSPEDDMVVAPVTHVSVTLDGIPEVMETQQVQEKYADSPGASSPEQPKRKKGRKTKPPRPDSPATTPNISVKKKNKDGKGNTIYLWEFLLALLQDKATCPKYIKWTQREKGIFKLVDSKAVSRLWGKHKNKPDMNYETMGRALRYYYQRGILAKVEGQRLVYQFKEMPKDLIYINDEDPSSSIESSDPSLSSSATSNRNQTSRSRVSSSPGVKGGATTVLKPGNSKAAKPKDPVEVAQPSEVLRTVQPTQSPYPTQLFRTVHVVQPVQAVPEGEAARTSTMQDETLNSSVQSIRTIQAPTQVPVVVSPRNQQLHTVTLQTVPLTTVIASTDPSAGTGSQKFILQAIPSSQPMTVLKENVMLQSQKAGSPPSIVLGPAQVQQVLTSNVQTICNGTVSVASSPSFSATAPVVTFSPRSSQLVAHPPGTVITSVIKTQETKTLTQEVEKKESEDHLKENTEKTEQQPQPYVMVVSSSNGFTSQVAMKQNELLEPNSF
# Procedure, shortened: as §1
# [6] = target: T5, EHF (Homo sapiens, UniProt Q9NZC4 1-300); details: protein: recombinant; tags: N-terminal GST; dsDNA, one strand shown
# T5 sequence: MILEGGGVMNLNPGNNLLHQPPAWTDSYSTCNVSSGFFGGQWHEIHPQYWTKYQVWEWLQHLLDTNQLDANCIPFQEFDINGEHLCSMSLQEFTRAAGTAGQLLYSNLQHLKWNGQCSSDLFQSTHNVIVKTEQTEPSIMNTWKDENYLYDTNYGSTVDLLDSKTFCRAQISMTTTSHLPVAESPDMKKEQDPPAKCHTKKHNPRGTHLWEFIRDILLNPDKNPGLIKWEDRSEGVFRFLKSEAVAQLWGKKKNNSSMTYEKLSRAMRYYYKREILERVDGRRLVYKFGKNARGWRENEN
# Procedure, shortened: as §1
# [7] = target: SPI1 (Homo sapiens, UniProt P17947 1-270); details: protein: recombinant; tags: N-terminal GST; dsDNA, one strand shown
# Procedure, shortened: as §1
# [8] = target: SPIB (Homo sapiens, UniProt Q01892 1-262); details: protein: recombinant; tags: N-terminal GST; dsDNA, one strand shown
# Sequence of SPIB (Q01892 whole entry): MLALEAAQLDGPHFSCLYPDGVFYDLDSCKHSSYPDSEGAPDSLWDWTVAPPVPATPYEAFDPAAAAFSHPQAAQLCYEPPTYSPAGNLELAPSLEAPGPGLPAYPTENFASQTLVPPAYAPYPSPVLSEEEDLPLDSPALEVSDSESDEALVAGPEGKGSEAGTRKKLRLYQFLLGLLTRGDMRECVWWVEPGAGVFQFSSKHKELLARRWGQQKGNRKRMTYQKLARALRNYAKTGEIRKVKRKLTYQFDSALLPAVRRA
# Procedure, shortened: as §1
# [9] = target: T6, ELK3 (Homo sapiens, UniProt P41970 1-407); details: protein: recombinant; tags: N-terminal GST; dsDNA, one strand shown
# T6 sequence: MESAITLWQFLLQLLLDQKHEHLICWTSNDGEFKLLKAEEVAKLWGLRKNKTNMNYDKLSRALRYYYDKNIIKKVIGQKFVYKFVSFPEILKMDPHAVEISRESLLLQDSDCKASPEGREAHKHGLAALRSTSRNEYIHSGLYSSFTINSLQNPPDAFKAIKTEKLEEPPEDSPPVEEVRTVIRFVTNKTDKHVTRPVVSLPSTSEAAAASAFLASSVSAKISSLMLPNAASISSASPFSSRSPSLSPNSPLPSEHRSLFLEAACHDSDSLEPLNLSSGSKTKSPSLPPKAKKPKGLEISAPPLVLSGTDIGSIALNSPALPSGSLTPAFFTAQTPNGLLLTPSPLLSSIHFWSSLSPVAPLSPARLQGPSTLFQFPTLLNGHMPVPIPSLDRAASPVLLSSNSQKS
# Procedure, shortened: as §1
# [10] = target: T7, FEV (Homo sapiens, UniProt Q99581 1-238); details: protein: recombinant; tags: N-terminal GST; dsDNA, one strand shown
# T7 sequence: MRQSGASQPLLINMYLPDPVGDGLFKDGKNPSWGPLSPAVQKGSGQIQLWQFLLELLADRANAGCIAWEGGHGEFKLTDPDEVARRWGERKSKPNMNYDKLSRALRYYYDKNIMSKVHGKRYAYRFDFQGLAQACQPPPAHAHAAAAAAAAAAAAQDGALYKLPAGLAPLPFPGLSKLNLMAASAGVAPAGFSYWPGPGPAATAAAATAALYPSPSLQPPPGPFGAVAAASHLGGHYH
# Procedure, shortened: as §1
# [11] = target: ETV5 (Homo sapiens, UniProt P41161 1-510); details: protein: recombinant; tags: N-terminal GST; dsDNA, one strand shown
# Sequence of ETV5 (P41161 whole entry): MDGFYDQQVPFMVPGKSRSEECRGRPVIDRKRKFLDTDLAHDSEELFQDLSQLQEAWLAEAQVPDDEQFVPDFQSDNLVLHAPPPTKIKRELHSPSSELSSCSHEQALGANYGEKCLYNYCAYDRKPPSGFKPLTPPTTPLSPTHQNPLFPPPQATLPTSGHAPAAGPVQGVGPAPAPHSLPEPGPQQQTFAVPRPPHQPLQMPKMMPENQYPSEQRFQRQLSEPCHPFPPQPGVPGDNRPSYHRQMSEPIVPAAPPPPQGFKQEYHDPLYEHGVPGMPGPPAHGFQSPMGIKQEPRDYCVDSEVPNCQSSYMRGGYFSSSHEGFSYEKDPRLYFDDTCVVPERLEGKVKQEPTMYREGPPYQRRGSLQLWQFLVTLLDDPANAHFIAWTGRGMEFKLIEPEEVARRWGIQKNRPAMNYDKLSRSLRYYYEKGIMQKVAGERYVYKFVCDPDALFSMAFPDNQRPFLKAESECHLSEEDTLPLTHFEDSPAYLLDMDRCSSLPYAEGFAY
# Procedure, shortened: as §1
# [12] = target: HSF1 (Homo sapiens, UniProt Q00613 1-529); details: protein: recombinant; tags: N-terminal GST; chain copies: 3; dsDNA, one strand shown
# Sequence of HSF1 (Q00613 whole entry): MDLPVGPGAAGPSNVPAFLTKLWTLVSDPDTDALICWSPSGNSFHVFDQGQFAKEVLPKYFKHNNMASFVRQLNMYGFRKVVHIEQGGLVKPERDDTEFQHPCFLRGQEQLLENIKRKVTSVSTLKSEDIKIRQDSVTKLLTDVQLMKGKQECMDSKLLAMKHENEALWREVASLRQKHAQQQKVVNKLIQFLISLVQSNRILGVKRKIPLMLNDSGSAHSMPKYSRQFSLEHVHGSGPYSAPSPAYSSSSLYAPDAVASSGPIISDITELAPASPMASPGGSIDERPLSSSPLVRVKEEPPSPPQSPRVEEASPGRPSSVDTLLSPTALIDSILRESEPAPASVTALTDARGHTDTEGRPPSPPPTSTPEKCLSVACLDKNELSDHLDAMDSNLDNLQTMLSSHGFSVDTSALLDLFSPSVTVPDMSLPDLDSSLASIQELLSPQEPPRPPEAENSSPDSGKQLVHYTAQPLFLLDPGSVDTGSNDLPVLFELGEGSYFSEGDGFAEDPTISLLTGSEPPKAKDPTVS
# Procedure, shortened: as §1
# [13] = target: T8, SPIC (Homo sapiens, UniProt Q8N5J4 1-248); details: protein: recombinant; tags: N-terminal GST; dsDNA, one strand shown
# T8 sequence: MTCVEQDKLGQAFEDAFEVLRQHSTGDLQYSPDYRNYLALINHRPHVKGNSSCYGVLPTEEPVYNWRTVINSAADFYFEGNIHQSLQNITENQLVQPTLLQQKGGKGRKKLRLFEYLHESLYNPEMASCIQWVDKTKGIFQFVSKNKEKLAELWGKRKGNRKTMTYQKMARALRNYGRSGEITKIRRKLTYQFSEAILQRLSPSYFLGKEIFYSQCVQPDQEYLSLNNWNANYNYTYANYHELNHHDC
# Procedure, shortened: as §1
# [14] = target: ELF4 (Homo sapiens, UniProt Q99607 1-663); details: protein: recombinant; tags: N-terminal GST; dsDNA, one strand shown
# Sequence of ELF4 (Q99607 whole entry): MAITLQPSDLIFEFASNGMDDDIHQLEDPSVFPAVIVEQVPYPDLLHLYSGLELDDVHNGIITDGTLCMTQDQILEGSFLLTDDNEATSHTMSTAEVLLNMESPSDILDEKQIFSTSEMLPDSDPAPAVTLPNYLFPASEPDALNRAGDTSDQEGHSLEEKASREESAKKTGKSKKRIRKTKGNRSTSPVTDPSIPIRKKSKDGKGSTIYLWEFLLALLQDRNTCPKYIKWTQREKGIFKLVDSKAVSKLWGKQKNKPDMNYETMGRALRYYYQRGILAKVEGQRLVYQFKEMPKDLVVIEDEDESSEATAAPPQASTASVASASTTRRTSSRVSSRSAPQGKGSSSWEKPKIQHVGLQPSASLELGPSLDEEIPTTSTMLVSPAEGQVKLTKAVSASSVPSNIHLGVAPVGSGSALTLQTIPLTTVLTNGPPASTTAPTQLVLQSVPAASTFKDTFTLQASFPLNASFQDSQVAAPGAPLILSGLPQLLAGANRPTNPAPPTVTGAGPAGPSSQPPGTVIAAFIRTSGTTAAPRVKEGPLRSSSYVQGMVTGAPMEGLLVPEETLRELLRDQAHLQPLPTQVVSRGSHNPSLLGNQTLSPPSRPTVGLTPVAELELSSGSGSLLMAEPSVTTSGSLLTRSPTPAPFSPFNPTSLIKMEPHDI
# Procedure, shortened: as §1
# [15] = target: T9, ELK4 (Homo sapiens, UniProt P28324-2 1-405); details: protein: recombinant; tags: N-terminal GST; dsDNA, one strand shown
# T9 sequence: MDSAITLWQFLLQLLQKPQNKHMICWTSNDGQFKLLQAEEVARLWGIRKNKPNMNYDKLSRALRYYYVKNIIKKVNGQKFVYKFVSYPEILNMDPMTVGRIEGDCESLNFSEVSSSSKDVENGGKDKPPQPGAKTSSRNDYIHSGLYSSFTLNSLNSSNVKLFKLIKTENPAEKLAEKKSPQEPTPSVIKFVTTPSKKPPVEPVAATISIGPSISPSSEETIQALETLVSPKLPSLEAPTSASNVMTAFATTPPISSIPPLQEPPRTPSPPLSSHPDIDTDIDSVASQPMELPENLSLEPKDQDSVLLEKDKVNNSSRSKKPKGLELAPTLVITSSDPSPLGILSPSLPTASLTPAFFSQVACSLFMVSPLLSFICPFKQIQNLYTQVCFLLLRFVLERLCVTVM
# Procedure, shortened: as §1
# [16] = target: T10, ETV2 (Homo sapiens, UniProt O00321 1-342); details: protein: recombinant; tags: N-terminal GST; dsDNA, one strand shown
# T10 sequence: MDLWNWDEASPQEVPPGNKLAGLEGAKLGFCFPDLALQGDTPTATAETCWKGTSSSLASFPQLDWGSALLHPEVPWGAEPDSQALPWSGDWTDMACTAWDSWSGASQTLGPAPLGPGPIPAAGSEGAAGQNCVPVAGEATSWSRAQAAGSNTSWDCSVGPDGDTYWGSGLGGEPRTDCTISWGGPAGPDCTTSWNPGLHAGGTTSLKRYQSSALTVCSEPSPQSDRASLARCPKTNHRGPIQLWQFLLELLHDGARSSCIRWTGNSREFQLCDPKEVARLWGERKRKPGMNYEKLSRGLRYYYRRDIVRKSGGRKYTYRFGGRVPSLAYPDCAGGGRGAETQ
# Procedure, shortened: as §1
# [17] = target: T11, ELF3 (Homo sapiens, UniProt P78545 1-371); details: protein: recombinant; tags: N-terminal GST; dsDNA, one strand shown
# T11 sequence: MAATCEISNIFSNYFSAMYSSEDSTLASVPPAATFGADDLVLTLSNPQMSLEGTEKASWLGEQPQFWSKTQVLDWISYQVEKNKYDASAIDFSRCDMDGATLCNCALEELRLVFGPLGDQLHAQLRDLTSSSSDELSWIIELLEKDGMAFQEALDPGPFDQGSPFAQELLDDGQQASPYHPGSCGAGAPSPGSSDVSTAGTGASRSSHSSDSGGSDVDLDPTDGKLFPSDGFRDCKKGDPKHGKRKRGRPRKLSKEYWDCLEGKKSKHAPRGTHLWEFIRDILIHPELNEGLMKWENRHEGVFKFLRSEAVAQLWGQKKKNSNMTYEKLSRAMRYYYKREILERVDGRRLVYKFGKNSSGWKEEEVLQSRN
# Procedure, shortened: as §1
# [18] = target: CRX (Homo sapiens, UniProt O43186 1-299); details: protein: recombinant; tags: N-terminal GST; dsDNA, one strand shown
# Sequence of CRX (O43186 whole entry): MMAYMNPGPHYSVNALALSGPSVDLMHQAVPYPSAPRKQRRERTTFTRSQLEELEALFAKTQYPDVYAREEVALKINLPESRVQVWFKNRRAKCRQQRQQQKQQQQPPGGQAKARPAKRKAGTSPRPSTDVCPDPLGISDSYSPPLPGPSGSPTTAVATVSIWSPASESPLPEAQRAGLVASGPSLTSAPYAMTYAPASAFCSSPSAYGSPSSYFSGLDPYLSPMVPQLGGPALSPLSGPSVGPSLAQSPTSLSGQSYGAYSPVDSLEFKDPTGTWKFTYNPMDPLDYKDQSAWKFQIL
# Procedure, shortened: as §1
# [19] = target: ETV1 (Homo sapiens, UniProt P50549 1-477); details: protein: recombinant; tags: N-terminal GST; dsDNA, one strand shown
# Sequence of ETV1 (P50549 whole entry): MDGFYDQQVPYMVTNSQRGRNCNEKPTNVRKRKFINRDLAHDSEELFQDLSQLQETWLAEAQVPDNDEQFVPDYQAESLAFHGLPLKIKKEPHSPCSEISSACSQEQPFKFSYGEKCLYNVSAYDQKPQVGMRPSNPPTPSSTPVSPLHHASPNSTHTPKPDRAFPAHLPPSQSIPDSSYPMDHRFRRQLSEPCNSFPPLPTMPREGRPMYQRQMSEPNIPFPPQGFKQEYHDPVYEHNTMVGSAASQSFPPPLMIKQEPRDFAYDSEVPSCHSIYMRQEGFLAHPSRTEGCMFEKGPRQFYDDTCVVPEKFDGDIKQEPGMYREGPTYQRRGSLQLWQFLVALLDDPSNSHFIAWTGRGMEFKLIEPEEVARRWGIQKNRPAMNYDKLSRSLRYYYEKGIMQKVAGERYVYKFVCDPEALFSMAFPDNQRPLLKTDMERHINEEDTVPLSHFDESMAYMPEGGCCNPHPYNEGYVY
# Procedure, shortened: as §1
sequence,measurement,setting,value
TTCCTC,binding signal,[1],"2.26 fold enrichment (6-mer frequency, TF over GST control)"
same,binding signal,[2],"2.09 fold enrichment (6-mer frequency, TF over GST control)"
same,binding signal,[3],"2.1 fold enrichment (6-mer frequency, TF over GST control)"
same,binding signal,[4],"2.21 fold enrichment (6-mer frequency, TF over GST control)"
same,binding signal,[5],"2.12 fold enrichment (6-mer frequency, TF over GST control)"
same,binding signal,[6],"2.32 fold enrichment (6-mer frequency, TF over GST control)"
same,binding signal,[7],"4.31 fold enrichment (6-mer frequency, TF over GST control)"
same,binding signal,[8],"2.26 fold enrichment (6-mer frequency, TF over GST control)"
same,binding signal,[9],"2.3 fold enrichment (6-mer frequency, TF over GST control)"
same,binding signal,[10],"2.13 fold enrichment (6-mer frequency, TF over GST control)"
same,binding signal,[11],"2.47 fold enrichment (6-mer frequency, TF over GST control)"
same,binding signal,[12],"1.61 fold enrichment (6-mer frequency, TF over GST control)"
same,binding signal,[13],"2.72 fold enrichment (6-mer frequency, TF over GST control)"
same,binding signal,[14],"2.16 fold enrichment (6-mer frequency, TF over GST control)"
same,binding signal,[15],"2.1 fold enrichment (6-mer frequency, TF over GST control)"
same,binding signal,[16],"2.39 fold enrichment (6-mer frequency, TF over GST control)"
same,binding signal,[17],"2.06 fold enrichment (6-mer frequency, TF over GST control)"
same,binding signal,[18],"1.43 fold enrichment (6-mer frequency, TF over GST control)"
same,binding signal,[19],"2.27 fold enrichment (6-mer frequency, TF over GST control)"
